Experimental findings from PubChem BioAssay AID651598 (Sanford-Burnham Center for Chemical Genomics, 2012) are described below.

Values joined by “and” are separate entries in the source; they are usually repeats but may differ in a detail not shown here. Identical values can stand only once.

C-X-C chemokine receptor type 6 (Homo sapiens), sequence (O00574 whole entry, looked up): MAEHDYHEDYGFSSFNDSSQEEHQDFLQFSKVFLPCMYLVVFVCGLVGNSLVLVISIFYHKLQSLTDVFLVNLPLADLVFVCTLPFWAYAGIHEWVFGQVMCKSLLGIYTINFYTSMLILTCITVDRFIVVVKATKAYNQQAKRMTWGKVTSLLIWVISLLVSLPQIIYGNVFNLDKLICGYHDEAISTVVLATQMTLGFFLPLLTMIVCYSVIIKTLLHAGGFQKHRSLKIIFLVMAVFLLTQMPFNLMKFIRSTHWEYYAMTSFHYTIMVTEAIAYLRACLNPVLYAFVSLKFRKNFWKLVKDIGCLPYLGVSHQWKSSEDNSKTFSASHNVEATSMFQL

The test addresses C-X-C chemokine receptor type 6 (Homo sapiens) (UniProt O00574). The test is described as follows: APJ beta-arrestin recruitment blockade alongside CXCR6 – cell-based, DiscoveRx, panel, CHO-K1, counter-screen for CXCR6 antagonist project, SAR follow-up (AID 651598). The note with it: CHO-K1 PathHunter beta-arrestin luminescence, antagonist mode; run 1, at 80 µM (top of the series).
On to `COc1cc(C(=O)NC2CC3CCC(C2)N3CC(=O)Nc2ccccc2)cc(OC)c1OC` (stereo not drawn), for which the inhibition was 59.5% and 13.9%.

On to `COc1cc(C(=O)NC2CC3CCCC(C2)N3CC(=O)Nc2ccccc2)cc(OC)c1OC` (stereo not drawn), for which the inhibition was 89.3% and 49.6% and 26.4%.

Consider `COc1cc(C(=O)NC2CCN(CC(=O)Nc3ccccc3)CC2)cc(OC)c1OC`, for which the inhibition was found to be 4.26%.
